The target of test [1] is Albumin (Bos taurus) (UniProt P02769). The experiment in a line: bovine serum albumin binders on microarray, profiling panel, artefact control for SMM control protein annotation, biochemical, small-molecule microarray, Alexa647 label, 635/667 nm fluorescence (AID 1118).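 Further: score merges 667 nm emission intensity and signal-to-noise per printed compound spot.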 To be noted: BSA-A647 binding, fluorescence 635 nm, higher = more signal.
Test [2] in a line: small-molecule microarray binders of probe aXIP, primary screen, biochemical, NeuroSMM set, 635/667 nm fluorescence (AID 1119).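 Further: probe is the protein aXip251-270 applied at 1 µg/mL to compound-printed slides; binding of probe to printed compounds measured as 667 nm fluorescence plus signal to noise.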 Conditions: higher = more signal, called active from +8 up or from −8 down.
Test [3] can be described thus: small-molecule binders of probe aNOTCH3, primary screen, biochemical, small-molecule microarray, 635/667 nm fluorescence (AID 1120).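 Further: probe is a biotin-tagged antibody raised against NOTCH3 rather than NOTCH3 protein; score merges spot fluorescence near 667 nm with spot signal to noise.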 To be noted: higher = more signal.
Test [4] in a line: small-molecule binders of probe aNOTCH2, primary screen, biochemical, small-molecule microarray, 635/667 nm fluorescence (AID 1121).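 Further: score merges feature fluorescence read at 667 nm with its signal to noise.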 Conditions: higher = more signal.
Test [5] addresses Carbonic anhydrase 2 (Homo sapiens) (UniProt P00918). The experiment in a line: CAII small-molecule binders, profiling panel, biochemical, small-molecule microarray, Alexa647-labelled CAII (AID 1122). To be noted: CAII-A647 binding fluorescence, higher = more signal.
The nature of test [6]: COS7 lysate on small-molecule microarray, probe aHis, 635 nm (AID 1123).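 Further: z-score combines 667nm fluorescence intensity with signal-to-noise per printed compound spot.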 Conditions: COS7 cell lysate, fluorescence, higher = more signal.
The nature of test [7]: compound binding in COS7 lysate, probe aLAP1, primary screen, cell lysate, small-molecule microarray (AID 1124).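 Further: lysate comes from COS7 cells expressing LAP1 and is applied at 0.3 µg/mL; score merges spot fluorescence near 667 nm with signal-to-noise over triplicate slides.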 Conditions: probe aLAP1, fluorescence, higher = more signal.
Test [8] relates to Sam68 (KHDRBS1). Description: Sam68 small-molecule binders, primary screen, biochemical, small-molecule microarray, 635 nm fluorescence (AID 1125).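 Further: score merges 667 nm channel intensity with signal to noise over triplicate slides.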 Conditions: small-molecule microarray binding, higher = more signal.
Test [9] concerns Chordin-like protein 2 (CHRDL2). The experiment in a line: CHRDL2 small-molecule binders, primary screen, biochemical, small-molecule microarray, 635 nm fluorescence (AID 1126).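 Further: printed compound slides probed with Chrdl2 protein at 4 µg/mL for 1 h at 4 C; score merges 667 nm emission intensity with signal to noise over three replicate slides.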 To be noted: small-molecule microarray binding, fluorescence 635 nm; higher = more signal.
Test [10] concerns the target Concanavalin-A (Canavalia ensiformis) (UniProt P02866). Description: ConA small-molecule binders, primary screen, artefact control for SMM control protein annotation, biochemical, small-molecule microarray, Alexa647 label, 635 nm (AID 1127).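 Further: z combines 667 nm emission intensity with signal-to-noise across three replicate slides.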 To be noted: ConA-A647 binding fluorescence, higher = more signal.
The nature of test [11]: anti-His antibody binders, primary screen, artefact control for SMM control protein annotation, biochemical, small-molecule microarray, 635 nm fluorescence (AID 1128).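 Further: score merges feature fluorescence with signal-to-noise for each printed compound spot.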 To be noted: anti-His Alexa647 antibody binding, higher = more signal.
Test [12] has as its system Human papillomavirus type 1a E7 protein (residues 1-88). The experiment in a line: HPV1a E7 small-molecule binders, primary screen, biochemical, small-molecule microarray, residues 1-88, 635 nm (AID 1129). Conditions: small-molecule microarray binding, fluorescence 635 nm; higher = more signal.
Test [13] has as its target Focal adhesion kinase 1 (Homo sapiens) (UniProt Q05397). Description: small-molecule microarray binders of FAK, primary screen, biochemical, 635/667 nm fluorescence, BSA, DTT (AID 1130).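 Further: composite of spot emission at 667 nm and signal to noise over triplicate slides.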 Conditions: PTK2 binding, 635 nm fluorescence, higher = more signal.
The subject of test [14] is Fibrinogen (Alexa647-labelled). The experiment in a line: fibrinogen binders on compound microarrays, profiling panel, artefact control for SMM control-protein annotation, biochemical, small-molecule microarray, 635/667 nm fluorescence (AID 1131).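 Further: z-score merges 667 nm fluorescence with per-spot signal-to-noise over triplicate slides.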 To be noted: fibrinogen-A647 binding fluorescence, higher = more signal.
The target of test [15] is Follistatin (Homo sapiens) (UniProt P19883). The experiment in a line: follistatin binders on small-molecule microarrays, primary screen, biochemical, small-molecule microarray, 635/667 nm fluorescence (AID 1132). Conditions: FST binding, 635 nm fluorescence, higher = more signal.
Test [16] addresses Fibroblast growth factor 2 (Homo sapiens) (UniProt P09038). The experiment in a line: FGF2 binders on small-molecule microarrays, primary screen, biochemical, small-molecule microarray, 635/667 nm fluorescence (AID 1133). To be noted: small-molecule microarray binding, FGF2, fluorescence 635/667; higher = more signal.
Test [17] is described as follows: mitochondrial membrane potential change in A549 cells, profiling panel, cell-based, JC-1 fluorescence, basal, 24 h, 100 nL (AID 1138).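 Further: A549 lung adenocarcinoma cells under basal conditions with no added stimulus; test concentration not given here.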 To be noted: higher = more signal.
In test [18] the test system is Lefty1. Description: Lefty1 binders on small-molecule microarrays, primary screen, biochemical, small-molecule microarray, 635/667 nm fluorescence (AID 1139). Conditions: small-molecule microarray binding, fluorescence 635/667; higher = more signal.
Test [19] deals with wheat germ agglutinin (Triticum aestivum), Alexa647-labelled. Description: wheat germ agglutinin binders on compound microarrays, profiling panel, artefact control for SMM control-protein annotation, biochemical, small-molecule microarray, 635/667 nm fluorescence (AID 1140).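 Further: score merges 667 nm feature emission with signal to noise over triplicate slides.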 To be noted: WGA-A647 binding, 635 nm fluorescence, higher = more signal.
For test [20], the target named is Luciferin 4-monooxygenase (Photinus pyralis) (UniProt P08659). Description: firefly luciferase enzyme inhibitors, primary screen, biochemical, luminescence, purified enzyme, 2006 set (AID 1141).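 Further: cell-free assay with purified firefly luciferase at 100 ng per well in PBS; test concentration not given here.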 To be noted: SteadyGlo luminescence, 30 min, higher = more signal, called active from +8 up or from −8 down.

The source made the active and inactive calls.

Luciferin 4-monooxygenase (Photinus pyralis), sequence (P08659 whole entry, looked up): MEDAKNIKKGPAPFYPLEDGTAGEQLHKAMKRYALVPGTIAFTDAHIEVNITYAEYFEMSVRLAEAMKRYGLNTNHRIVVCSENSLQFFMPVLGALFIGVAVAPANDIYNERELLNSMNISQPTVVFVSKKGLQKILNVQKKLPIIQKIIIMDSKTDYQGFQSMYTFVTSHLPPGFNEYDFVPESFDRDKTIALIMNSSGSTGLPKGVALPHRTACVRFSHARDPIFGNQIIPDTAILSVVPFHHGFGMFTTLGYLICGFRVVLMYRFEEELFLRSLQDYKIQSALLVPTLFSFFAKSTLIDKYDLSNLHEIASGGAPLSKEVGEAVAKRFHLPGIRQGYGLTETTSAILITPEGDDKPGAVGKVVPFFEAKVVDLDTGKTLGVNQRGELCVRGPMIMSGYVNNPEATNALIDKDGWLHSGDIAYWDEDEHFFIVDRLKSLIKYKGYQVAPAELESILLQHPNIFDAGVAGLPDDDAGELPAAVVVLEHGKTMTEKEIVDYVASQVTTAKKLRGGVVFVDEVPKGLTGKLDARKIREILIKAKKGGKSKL
Concanavalin-A (Canavalia ensiformis), sequence (P02866 whole entry, looked up): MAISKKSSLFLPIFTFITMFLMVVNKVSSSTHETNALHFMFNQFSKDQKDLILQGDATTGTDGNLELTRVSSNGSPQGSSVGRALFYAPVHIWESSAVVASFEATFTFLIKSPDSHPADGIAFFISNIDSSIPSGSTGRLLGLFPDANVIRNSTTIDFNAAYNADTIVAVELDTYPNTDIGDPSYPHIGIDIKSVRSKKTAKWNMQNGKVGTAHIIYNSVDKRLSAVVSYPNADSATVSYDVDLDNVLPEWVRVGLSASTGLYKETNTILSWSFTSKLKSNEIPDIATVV
Albumin (Bos taurus), sequence (P02769 whole entry, looked up): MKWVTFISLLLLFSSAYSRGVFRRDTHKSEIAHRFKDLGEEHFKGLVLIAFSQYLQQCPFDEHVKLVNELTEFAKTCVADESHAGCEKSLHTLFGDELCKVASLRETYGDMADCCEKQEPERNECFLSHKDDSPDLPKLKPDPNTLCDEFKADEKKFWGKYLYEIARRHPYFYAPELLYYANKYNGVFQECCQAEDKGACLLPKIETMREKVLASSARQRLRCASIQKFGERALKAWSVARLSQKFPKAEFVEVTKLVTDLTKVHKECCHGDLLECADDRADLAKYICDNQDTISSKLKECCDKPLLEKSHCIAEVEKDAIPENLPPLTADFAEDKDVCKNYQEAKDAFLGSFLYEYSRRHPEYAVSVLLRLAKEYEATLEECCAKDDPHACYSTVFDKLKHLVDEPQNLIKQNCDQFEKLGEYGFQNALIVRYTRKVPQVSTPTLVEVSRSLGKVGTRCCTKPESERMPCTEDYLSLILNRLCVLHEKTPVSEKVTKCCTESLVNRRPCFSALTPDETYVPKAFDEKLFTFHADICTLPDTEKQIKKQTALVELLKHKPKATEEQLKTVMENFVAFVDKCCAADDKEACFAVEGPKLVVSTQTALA
Focal adhesion kinase 1 (Homo sapiens), sequence (Q05397 whole entry, looked up): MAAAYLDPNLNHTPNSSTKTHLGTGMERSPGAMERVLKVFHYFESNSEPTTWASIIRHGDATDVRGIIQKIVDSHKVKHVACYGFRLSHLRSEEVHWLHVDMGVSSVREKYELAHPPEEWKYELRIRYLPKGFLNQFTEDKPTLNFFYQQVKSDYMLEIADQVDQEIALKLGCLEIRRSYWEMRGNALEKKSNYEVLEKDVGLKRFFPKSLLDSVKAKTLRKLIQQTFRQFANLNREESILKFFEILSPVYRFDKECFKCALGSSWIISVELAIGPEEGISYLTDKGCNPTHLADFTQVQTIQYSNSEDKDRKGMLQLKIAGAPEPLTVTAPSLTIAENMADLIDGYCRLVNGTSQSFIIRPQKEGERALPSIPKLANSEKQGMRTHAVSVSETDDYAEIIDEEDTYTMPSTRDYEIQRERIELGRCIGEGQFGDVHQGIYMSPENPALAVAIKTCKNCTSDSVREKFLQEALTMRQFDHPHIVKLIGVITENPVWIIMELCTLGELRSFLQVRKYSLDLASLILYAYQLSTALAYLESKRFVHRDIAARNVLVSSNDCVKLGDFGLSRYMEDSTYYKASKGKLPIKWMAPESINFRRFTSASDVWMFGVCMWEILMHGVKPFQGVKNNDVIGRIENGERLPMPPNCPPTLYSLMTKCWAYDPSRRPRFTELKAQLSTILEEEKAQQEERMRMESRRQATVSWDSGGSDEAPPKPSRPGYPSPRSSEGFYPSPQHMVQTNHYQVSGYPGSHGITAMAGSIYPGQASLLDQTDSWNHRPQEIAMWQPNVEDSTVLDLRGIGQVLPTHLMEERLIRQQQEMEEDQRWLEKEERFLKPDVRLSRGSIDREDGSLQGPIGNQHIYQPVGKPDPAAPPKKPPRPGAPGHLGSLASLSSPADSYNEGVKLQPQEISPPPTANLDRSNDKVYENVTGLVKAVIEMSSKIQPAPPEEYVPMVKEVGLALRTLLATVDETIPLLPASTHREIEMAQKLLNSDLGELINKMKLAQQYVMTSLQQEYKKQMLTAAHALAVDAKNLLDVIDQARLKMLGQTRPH
Follistatin (Homo sapiens), sequence (P19883 whole entry, looked up): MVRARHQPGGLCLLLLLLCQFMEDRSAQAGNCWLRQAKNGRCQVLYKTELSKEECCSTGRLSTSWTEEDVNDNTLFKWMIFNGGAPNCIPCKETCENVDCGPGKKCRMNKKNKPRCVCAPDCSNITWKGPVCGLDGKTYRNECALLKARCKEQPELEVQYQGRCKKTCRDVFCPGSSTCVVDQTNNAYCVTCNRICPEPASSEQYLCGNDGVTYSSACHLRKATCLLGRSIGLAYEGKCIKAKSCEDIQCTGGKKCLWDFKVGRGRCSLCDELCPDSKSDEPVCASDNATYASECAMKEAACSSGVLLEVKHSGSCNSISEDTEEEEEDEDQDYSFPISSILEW
Fibroblast growth factor 2 (Homo sapiens), sequence (P09038 whole entry, looked up): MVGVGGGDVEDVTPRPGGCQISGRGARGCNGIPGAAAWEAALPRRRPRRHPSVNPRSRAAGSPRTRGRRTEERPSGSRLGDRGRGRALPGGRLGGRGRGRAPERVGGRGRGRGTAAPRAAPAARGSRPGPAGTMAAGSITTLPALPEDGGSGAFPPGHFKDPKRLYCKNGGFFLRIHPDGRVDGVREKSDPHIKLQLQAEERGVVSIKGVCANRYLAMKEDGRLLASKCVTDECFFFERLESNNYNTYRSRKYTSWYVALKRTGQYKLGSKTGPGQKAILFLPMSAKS

As to `CC(=O)n1cc(C(O)C2C=CC3C(=O)NC(=O)C3N2Nc2ccccn2)c2ccccc21` (stereo not given), the composite z-score in test [1] is 0.281; in test [3] it was -0.116; in test [4], -0.176; in test [5], 0.817; in test [6], 0.688; in test [7] it was 0.248. For the same molecule, the composite z-score was 0.0906 in [8]; 0.549 in test [9]; 0.551 in test [10]; 0.426 in test [11]; 0.355 in test [12]; 1.74 in [13]. Also, the composite z-score in [14] is 0.0552; in test [15] it was 0.242; in [16], -0.219; in [18], -0.0259; in test [19] it was 0.0414. Moreover, the composite Z-score in test [2] is -0.0662 (inactive). Moreover, the figures for the z-score in [17] and in [20] were 0.471 and -1.35 (inactive), respectively.
Take `CCOC(=O)C[C@H]1[C@H](OC(=O)c2ccc(-c3ccccc3)cc2)[C@@H](NC(=O)c2ccccc2)c2cc(OCCCO)ccc2N1C(=O)c1ccc2ccccc2n1`: the composite z-score in test [1] is 0.828; in [3], 0.0069; in [4], -0.0811; in [5] it was 0.287; in test [6], 0.96; in test [7] it was 0.547. The composite z-score in test [8] is 1.18; in test [9], -0.8; in test [10] it was 0.627; in test [11], 0.241; in [12] it was 1.06; in [13] it was 0.426. Further, the composite z-score is 0.836 in test [14]; -0.0321 in [15]; -0.0974 in [16]; -0.329 in [18]; 0.693 in test [19]. For the same molecule, the composite Z-score in [2] was 0.21 (inactive). Besides, the z-score in test [17] is -0.0602; in test [20] it was 0.0119 (inactive).
`CC(C)CCC[C@@H](C)[C@H]1CC[C@@]2(C)C3=C(CC[C@]12C)[C@@]1(C)CC[C@H](OC(=O)c2ccc(C(F)(F)F)nc2)C(C)(C)C1CC3` (stereo not given in full): the composite z-score in [1] was 0.326; in test [3], -0.111; in [4] it was -0.17; in test [5], -0.0684; in test [6] it was 0.493; in test [7], 0.0819. In addition, the composite z-score in [8] turned out to be 0.42; in [9], 0.827; in test [10], 0.311; in test [11] it was 0.38; in test [12], 0.763; in [13] it was 0.251. Further, the composite z-score is 0.723 in test [14]; 0.599 in test [15]; 0.695 in test [16]; 0.666 in test [18]; 0.231 in test [19]. For the same molecule, the composite Z-score in [2] was -0.0967 (inactive). Besides, the z-score in test [17] was 0.425; in test [20], -1.41 (inactive).
Regarding `NC(=O)[C@@H]1[C@H]2C(=O)O[C@H](c3ccccc3)[C@H](c3ccccc3)N2[C@H](c2ccc(O)cc2)[C@@]12C(=O)Nc1ccc(C#CC3=CCCCC3)cc12`, the composite z-score was 0.299 in test [1]; 0.81 in [3]; -0.117 in [4]; 0.411 in [5]; 2 in test [6]; 0.331 in test [7]. Moreover, the composite z-score in test [8] was 0.449; in test [9], -0.0967; in [10], 0.426; in test [11], 1.43; in [12], 1.18; in test [13], 0.284. Also, the composite z-score is 0.789 in test [14]; 1.02 in test [15]; -0.201 in test [16]; 0.847 in test [18]; 1.03 in test [19]. The composite Z-score in test [2] was 1.1 (inactive). Moreover, the z-score in [17] is -2.5; in [20], -0.589 (inactive).
With `COc1ccc(CCNC(=O)[C@@]2(C)c3ccccc3C(=O)N(c3ccc(C)cn3)[C@H]2c2ccc(CO)cc2)cc1`, the composite z-score in [1] is -0.252; in test [3] it was -0.365; in test [4], -0.0956; in [5], 0.793; in test [6] it was -0.335; in test [7] it was 0.165. Besides, the composite z-score in test [8] is 0.243; in test [9], -1.02; in test [10] it was -0.699; in [11], -0.463; in test [12] it was -0.0172; in test [13] it was -0.284. In addition, the composite z-score in test [14] is -1.95; in test [15], -0.298; in test [16] it was -1.09; in test [18], -0.601; in test [19], -0.902. Further, the composite Z-score in test [2] is -0.133 (inactive). In addition, the z-score in test [17] was 0.14; in test [20], 1.14 (inactive).

The values are drawn from PubChem BioAssay.
